tested on: hN + hpA co-culture (H1 iNGN2 human neurons + human primary astrocytes); assay: presynaptic density (SYNAPSIN1 puncta per MAP2 neurite area), Z-score vs DMSO controls; higher = more presynaptic puncta (synapse-promoting); conditions: 3 µM; 72 h
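Further: immunostained co-cultures imaged by high-content microscopy, Z-score per plate against mean and SD of 0.1% DMSO wells, compounds added on differentiation day 18, analysed day 21.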

| Structure (SMILES) | presynaptic density (Z-score) |
| --- | --- |
| O=S(=O)(c1ccccc1)N(CC(F)(F)F)c1ccc(C(O)(C(F)(F)F)C(F)(F)F)cc1 | -0.732 |
| CCCS(=O)(=O)Nc1ccc(F)c(C(=O)c2c[nH]c3ncc(-c4ccc(Cl)cc4)cc23)c1F | -0.231 |
| CC1=C(C(=O)Nc2cc3cn[nH]c3cc2F)C(c2ccc(C(F)(F)F)cc2)CC(=O)N1 (stereo not given) | 1.88 |
| O=C(Nc1nc2cccc(-c3ccc(CN4CCS(=O)(=O)CC4)cc3)n2n1)C1CC1 [Filgotinib (GLPG0634)] | -0.645 |
| NC(=O)Nc1cc(-c2cccc(F)c2)sc1C(=O)N[C@H]1CCCNC1 | 0.58 |
| O=C(NOCC1CC1)c1ccc(F)c(F)c1Nc1ccc(I)cc1Cl | -0.102 |
| CN(C)C(=O)[C@H](O)[C@H](Cc1ccccc1)NC(=O)c1cc2cc(Cl)ccc2[nH]1 | -0.264 |
| CC(C)(C)c1cnc(CSc2cnc(NC(=O)C3CCNCC3)s2)o1 | -3.77 |
| CCOC(=O)NCCCC(=O)NCCc1ccccc1 | -0.656 |
| O=C(NCCN1CCOCC1)c1ccc(Cl)cc1 | 0.253 |
| COc1cccc(C=NCCN=Cc2cccc(OC)c2[O-])c1[O-].[Cl-].[Mn+3] | -0.63 |
| CCn1c(=O)c2c(nc(/C=C/c3ccc(OC)c(OC)c3)n2C)n(CC)c1=O [Istradefylline] | -0.775 |
| Cc1c(Cl)cccc1Nc1ccccc1C(=O)O [Tolfenamic acid] | -0.187 |
| NC(=O)Nc1sc(-c2ccc(F)cc2)cc1C(N)=O | -1.69 |
| CC(C)c1c(C(=O)Nc2ccccc2)c(-c2ccccc2)c(-c2ccc(F)cc2)n1CC[C@@H](O)C[C@@H](O)CC(=O)O | -2.01 |
| C#Cc1cccc(Nc2ncnc3cc(OCCOC)c(OCCO)cc23)c1 | -0.577 |
| Cc1c(NC(=O)c2ccc(C(C)(C)C)cc2)cccc1-c1cn(C)c(=O)c(Nc2ccc(C(=O)N3CCOCC3)cc2)n1 | 0.702 |
| COc1ccc(COc2ccc(Cc3cnc(N)nc3N)cc2OC)cc1 | -0.788 |
| Nc1nc(N)c2nc(-c3ccccc3)c(N)nc2n1 [Triamterene] | -0.407 |
| CC(=O)OCC(=O)NCCCOc1cccc(CN2CCCCC2)c1 | -0.62 |
| Cc1nc2c(-c3cnc(N)nc3)nc(N3CCOCC3)nc2n1C(C)C | 1.07 |
| O=C(Nc1cccc(Cl)c1)c1ccccn1 | 0.851 |
| C[C@H](N[C@@H](CCc1ccccc1)C(=O)O)C(=O)N1CCC[C@H]1C(=O)O | -0.963 |
| O=C(/C=C/c1cccc(S(=O)(=O)Nc2ccccc2)c1)NO [Belinostat(PXD101)] | 2.26 |
| COC(=O)CCSCc1ccc(-c2onc(C)c2NC(=O)OC(C)c2ccccc2Cl)cc1 (stereo not given) | -0.843 |

— the supplement of paper PMC10121225
